The supplement of paper PMC10849652
Of roughly 8,800 targets only a part is listed; those with a hit were picked by preference. About 0.5% of all pairs of compound and target were hits. Unmarked numbers belong to inactive results.

Experiments:
Test in all cases: log2 fold change, soluble protein after heating vs DMSO (PISA); higher = thermal stabilisation; K562 lysate, 10 uM; active = over 0.2 and 3.5 SD of the protein, either way, in both replicates (recomputed)
[1] = compound: C#Cc1cccc(Nc2ncnc3cc(OCCOC)c(OCCOC)cc23)c1 [erlotinib]
In short: (§1)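 To prepare the extract, K562 pellets were dounce-homogenised in PBS pH 7.4 with 1 mM MgCl2, giving crude material at 1 mg/mL protein. This was treated with 10 μM compound for 30 min, then heated in aliquots for 3 min over 48°C-58°C before pooling and addition of NP-40 to 0.5% at 4°C. Centrifugation at 21,000xg for 90 min left soluble protein in the supernatant, which TMTpro 16plex LC-MS/MS quantified with equalised channel sums. Results are log-two fold changes in thermal stability compared with solvent controls, from duplicates.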

[2] = compound: C/C(=N\NC(=O)C1=CC(=CC=C1)S(=O)(=O)N2CCOCC2)/C3=C(C=CC(=C3)Cl)O
In short: as §1

[3] = compound: C1=CC(=CC=C1C2=NC3=C(N2)C=C(C=C3)C(=O)N)OC4=CC=C(C=C4)Cl
In short: as §1

[4] = compound: C1=CC2=C(C=CC(=C2)/C=C\3/C(=O)NC(=NCC4=CC=CS4)S3)N=C1
In short: as §1

[5] = compound: C1=CC2=NC=CN=C2C=C1/C=C/3\C(=O)NC(=O)S3
In short: as §1

[6] = compound: C1=CC=C(C=C1)C2=NC(=C(N2)C3=CC=NC=C3)C4=CC(=C(C=C4)Cl)O
In short: as §1

[7] = compound: C1=CC=C2C(=C1)C3=NNC4=CC=CC(=C43)C2=O
In short: as §1

[8] = compound: C1CCN(C1)C(=O)NC2=CC=CC(=C2)NC3=NC=C(C(=N3)NCCC4=CN=CN4)Br
In short: as §1

[9] = compound: C1CN(CCC1(CC2=CC=C(C=C2)Cl)N)C3=NC=NC4=C3C=CN4
In short: as §1

[10] = compound: C1COCCN1CCN2C3=CC=CC=C3N=C2NC(=O)C4=CC(=CC=C4)[N+](=O)[O-] [IRAK-1-4 Inhibitor I]
In short: as §1

[11] = compound: C=CC(=O)N1CCC[C@@H](n2nc(-c3ccc(Oc4ccccc4)cc3)c3c(N)ncnc32)C1 [ibrutinib]
In short: as §1

[12] = compound: CC(=O)c1cnc2ccc(-c3cc(Cl)c(O)c(Cl)c3)nc2c1N[C@H]1CC[C@H](CN(C)C)CC1
In short: as §1

[13] = compound: CC(C)(C)Cn1c(N)nc2ccc(-c3[nH]c(C(C)(C)C)nc3-c3ccc(F)cc3)nc21 [ralimetinib]
In short: as §1

[14] = compound: CC(C)(O)CC(=O)NCCn1ccc2ncnc(Nc3ccc(Oc4cccc(C(F)(F)F)c4)c(Cl)c3)c21
In short: as §1

[15] = compound: CC(C)C1=C2N=C(C=C(N2N=C1)NCC3=CC=CC=C3)NCCCCCCN
In short: as §1

[16] = compound: CC1=C(C(CC(=O)N1)C2=CC=C(C=C2)C(F)(F)F)C(=O)NC3=C(C=C4C(=C3)C=NN4)F
In short: as §1

[17] = compound: CC1=C(C2=C(C=C1)C(=O)C3=CC=CC=C3N2CCCN)C
In short: as §1

[18] = compound: CC1=C(C=C(C=C1)NC(=O)C2=CC(=CC=C2)C(C)(C)C#N)NC3=CC4=C(C=C3)N=CN(C4=O)C
In short: as §1

[19] = compound: CC1=C(C=C(C=C1)NC(=O)C2=CC(=CC=C2)N(C)C)NC(=O)C3=CC=C(C=C3)O
In short: as §1

[20] = compound: CC1=CC=C(C=C1)SC2=C3C=C(SC3=CN=C2)C(=O)N
In short: as §1

Sequence of UniProt Q9H974 (Q9H974 whole entry, looked up): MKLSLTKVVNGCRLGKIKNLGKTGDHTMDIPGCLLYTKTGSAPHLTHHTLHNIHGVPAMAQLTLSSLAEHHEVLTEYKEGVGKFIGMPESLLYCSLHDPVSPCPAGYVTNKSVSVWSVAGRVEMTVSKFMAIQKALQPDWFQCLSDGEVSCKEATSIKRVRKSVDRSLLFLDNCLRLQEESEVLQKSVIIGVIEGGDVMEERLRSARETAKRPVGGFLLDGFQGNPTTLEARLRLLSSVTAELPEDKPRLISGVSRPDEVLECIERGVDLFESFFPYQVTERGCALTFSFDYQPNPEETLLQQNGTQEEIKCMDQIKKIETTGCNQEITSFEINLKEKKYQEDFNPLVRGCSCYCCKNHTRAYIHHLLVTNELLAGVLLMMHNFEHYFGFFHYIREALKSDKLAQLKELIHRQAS
Sequence of UniProt P38159 (P38159 whole entry, looked up): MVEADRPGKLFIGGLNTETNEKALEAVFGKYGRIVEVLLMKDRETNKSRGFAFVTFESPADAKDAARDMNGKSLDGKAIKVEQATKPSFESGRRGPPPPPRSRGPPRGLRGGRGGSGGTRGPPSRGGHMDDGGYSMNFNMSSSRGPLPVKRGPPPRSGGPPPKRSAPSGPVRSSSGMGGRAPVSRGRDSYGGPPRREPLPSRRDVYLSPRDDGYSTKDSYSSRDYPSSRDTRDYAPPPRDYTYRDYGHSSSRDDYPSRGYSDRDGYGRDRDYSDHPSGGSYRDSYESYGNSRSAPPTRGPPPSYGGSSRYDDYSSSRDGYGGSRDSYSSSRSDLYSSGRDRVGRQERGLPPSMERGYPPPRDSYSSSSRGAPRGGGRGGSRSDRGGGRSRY
Sequence of UniProt P23443 (P23443 whole entry, looked up): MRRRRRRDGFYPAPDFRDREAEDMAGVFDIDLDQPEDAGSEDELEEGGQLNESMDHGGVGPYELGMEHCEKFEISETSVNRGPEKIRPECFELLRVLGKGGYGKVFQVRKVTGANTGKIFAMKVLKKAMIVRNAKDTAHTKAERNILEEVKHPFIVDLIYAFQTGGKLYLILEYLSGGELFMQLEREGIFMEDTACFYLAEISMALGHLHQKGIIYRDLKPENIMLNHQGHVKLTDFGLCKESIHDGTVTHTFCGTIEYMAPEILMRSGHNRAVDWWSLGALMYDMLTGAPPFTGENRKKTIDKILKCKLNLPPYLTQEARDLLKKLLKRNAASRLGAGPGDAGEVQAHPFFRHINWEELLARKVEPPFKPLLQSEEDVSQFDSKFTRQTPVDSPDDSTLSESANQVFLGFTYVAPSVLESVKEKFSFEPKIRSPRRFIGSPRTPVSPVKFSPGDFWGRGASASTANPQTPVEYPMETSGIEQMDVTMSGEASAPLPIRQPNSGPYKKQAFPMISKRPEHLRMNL
Sequence of UniProt P61586 (P61586 whole entry, looked up): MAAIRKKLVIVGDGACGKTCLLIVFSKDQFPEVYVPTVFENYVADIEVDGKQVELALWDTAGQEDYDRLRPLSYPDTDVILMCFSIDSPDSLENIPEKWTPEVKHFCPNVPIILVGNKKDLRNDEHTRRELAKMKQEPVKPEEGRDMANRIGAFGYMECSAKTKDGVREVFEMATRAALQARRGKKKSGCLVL
Sequence of UniProt O95248 (O95248 whole entry, looked up): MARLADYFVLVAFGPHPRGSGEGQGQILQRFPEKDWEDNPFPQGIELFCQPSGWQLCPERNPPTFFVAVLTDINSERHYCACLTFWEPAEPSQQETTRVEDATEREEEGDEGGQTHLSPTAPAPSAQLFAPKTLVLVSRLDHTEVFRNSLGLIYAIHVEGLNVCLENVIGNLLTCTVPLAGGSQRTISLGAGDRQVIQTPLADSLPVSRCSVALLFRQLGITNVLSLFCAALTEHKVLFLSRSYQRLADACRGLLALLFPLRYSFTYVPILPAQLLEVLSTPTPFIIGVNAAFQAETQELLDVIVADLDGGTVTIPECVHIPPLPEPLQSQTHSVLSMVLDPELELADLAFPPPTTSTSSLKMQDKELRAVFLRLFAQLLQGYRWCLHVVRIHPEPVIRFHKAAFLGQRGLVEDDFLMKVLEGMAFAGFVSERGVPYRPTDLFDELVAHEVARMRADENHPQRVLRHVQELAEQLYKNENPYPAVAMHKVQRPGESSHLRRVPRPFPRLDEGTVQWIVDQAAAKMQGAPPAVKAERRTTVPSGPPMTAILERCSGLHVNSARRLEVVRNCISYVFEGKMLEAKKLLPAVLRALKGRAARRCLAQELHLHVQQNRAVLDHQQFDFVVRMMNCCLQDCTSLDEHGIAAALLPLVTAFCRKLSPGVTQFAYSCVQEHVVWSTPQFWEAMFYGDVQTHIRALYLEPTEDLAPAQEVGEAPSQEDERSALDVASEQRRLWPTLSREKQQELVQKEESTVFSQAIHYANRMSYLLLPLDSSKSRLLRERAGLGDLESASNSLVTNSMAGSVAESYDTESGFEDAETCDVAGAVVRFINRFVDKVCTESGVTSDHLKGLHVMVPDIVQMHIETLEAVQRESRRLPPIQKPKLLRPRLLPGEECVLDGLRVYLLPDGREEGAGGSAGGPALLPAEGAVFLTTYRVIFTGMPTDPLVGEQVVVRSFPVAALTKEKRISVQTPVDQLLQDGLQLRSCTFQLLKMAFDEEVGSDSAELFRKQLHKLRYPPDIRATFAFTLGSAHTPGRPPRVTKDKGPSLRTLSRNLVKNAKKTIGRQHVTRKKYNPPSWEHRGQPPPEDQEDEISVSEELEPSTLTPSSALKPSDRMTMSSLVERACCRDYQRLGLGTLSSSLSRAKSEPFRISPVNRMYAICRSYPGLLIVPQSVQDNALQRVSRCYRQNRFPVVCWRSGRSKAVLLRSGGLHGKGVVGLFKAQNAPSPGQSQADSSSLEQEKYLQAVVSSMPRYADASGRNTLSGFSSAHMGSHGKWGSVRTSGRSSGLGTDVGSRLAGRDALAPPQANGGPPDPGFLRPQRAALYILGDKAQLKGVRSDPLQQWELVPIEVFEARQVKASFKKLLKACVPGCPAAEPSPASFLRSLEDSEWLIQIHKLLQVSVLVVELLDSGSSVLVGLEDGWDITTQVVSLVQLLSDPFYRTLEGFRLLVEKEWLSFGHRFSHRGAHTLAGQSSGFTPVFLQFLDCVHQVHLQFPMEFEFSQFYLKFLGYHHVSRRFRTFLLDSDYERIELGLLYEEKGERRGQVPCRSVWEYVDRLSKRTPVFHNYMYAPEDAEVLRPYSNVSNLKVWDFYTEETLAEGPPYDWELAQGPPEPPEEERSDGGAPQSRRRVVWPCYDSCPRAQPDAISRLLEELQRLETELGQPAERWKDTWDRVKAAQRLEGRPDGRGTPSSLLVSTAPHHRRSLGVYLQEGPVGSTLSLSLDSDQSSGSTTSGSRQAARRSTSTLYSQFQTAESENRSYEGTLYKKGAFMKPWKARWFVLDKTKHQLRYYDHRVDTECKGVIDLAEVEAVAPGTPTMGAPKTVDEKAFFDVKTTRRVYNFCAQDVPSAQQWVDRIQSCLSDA
Sequence of UniProt Q5XPI4 (Q5XPI4 whole entry, looked up): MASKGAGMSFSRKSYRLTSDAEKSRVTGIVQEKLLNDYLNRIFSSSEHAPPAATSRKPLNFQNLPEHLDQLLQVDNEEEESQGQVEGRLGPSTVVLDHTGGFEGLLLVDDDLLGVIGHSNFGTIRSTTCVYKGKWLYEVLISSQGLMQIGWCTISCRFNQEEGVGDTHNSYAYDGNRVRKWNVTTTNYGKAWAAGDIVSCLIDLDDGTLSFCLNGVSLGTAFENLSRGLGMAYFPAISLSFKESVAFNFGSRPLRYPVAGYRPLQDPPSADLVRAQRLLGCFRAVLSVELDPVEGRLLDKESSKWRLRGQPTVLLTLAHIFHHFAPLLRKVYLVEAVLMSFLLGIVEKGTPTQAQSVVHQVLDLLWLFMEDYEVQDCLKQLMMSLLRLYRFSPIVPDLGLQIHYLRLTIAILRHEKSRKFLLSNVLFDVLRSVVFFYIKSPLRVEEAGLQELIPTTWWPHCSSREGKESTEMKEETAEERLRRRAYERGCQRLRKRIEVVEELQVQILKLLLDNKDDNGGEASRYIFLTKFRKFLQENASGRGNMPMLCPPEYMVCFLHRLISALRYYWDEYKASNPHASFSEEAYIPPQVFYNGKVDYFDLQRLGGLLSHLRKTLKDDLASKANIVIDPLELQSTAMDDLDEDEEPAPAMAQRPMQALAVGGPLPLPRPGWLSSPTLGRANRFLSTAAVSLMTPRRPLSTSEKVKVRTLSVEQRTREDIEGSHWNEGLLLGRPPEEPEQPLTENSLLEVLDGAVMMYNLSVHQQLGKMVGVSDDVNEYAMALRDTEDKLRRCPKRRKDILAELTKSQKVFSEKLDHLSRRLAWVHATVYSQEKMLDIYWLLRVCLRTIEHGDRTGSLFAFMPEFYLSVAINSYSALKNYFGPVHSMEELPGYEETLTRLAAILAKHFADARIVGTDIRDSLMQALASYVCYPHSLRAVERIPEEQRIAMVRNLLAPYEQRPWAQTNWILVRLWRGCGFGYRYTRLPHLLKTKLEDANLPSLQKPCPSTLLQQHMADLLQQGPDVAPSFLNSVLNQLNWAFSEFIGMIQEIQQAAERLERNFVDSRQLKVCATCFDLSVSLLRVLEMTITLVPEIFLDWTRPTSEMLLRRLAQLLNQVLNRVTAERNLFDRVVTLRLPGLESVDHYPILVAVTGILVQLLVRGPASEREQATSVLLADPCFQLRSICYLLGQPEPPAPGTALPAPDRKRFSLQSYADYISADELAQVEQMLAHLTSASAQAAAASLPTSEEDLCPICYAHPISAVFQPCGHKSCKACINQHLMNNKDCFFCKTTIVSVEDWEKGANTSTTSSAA
Sequence of UniProt Q99643 (Q99643 whole entry, looked up): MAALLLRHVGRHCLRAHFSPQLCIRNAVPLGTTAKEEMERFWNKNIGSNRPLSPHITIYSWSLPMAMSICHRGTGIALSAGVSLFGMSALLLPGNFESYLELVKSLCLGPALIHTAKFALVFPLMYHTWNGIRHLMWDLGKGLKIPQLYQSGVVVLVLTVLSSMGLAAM

| Target | log2 fold change [1] | log2 fold change [2] | log2 fold change [3] | log2 fold change [4] | log2 fold change [5] | log2 fold change [6] | log2 fold change [7] | log2 fold change [8] | log2 fold change [9] | log2 fold change [10] | log2 fold change [11] | log2 fold change [12] | log2 fold change [13] | log2 fold change [14] | log2 fold change [15] | log2 fold change [16] | log2 fold change [17] | log2 fold change [18] | log2 fold change [19] | log2 fold change [20] |
| --- | --- | --- | --- | --- | --- | --- | --- | --- | --- | --- | --- | --- | --- | --- | --- | --- | --- | --- | --- | --- |
| RNF213, A0A0A0MTC1 | 0.041 | 0.004 | 0 | 0.042 | 0.015 | 0.021 | -0.045 | -0.005 | 0.047 | 0.025 | 0.015 | 0.006 | -0.001 | -0.014 | 0.007 | 0.014 | 0.008 | 0.014 | 0.042 | 0.022 |
| QRSL1 (UniProt Q9H0R6) | -0.01 | -0.003 | 0.004 | -0.14 | -0.111 | 0.002 | 0.116 | -0.017 | 0.022 | -0.01 | -0.171 | -0.059 | 0.018 | -0.064 | 0.066 | -0.003 | -0.073 | -0.041 | 0.027 | 0.076 |
| RBMX (UniProt P38159) | 0 | 0.019 | -0.056 | 0.016 | 0.013 | 0.025 | 0.018 | 0.06 | 0.029 | -0.012 | -0.034 | -0.132 | 0.004 | 0.032 | -0.029 | -0.017 | 0.035 | -0.016 | -0.016 | -0.006 |
| SDHC (UniProt Q99643) | 0.013 | 0.002 | 0.001 | 0 | -0.048 | -0.01 | 0.02 | -0.02 | -0.067 | 0.032 | 0.033 | -0.012 | 0.064 | -0.035 | -0.05 | -0.015 | -0.013 | -0.026 | 0.023 | 0.044 |
| RAP1GAP isoform 4 (UniProt P47736) | 0.087 | -0.028 | -0.011 | -0.018 | -0.019 | -0.012 | -0.005 | 0.02 | 0.056 | 0.041 | -0.024 | 0.018 | 0.068 | -0.037 | 0.051 | 0.003 | -0.008 | 0.056 | -0.009 | -0.012 |
| RIOK2 (UniProt Q9BVS4) | -0.018 | -0.045 | -0.015 | 0.07 | 0.038 | 0.029 | 0.395 (active) | -0.01 | -0.019 | -0.005 | -0.012 | 0.512 (active) | 0.026 | -0.014 | -0.021 | -0.018 | -0.011 | -0.016 | 0.013 | 0.052 |
| RNF123 (UniProt Q5XPI4) | 0.058 | 0.016 | -0.008 | 0.029 | 0.019 | -0.015 | -0.035 | -0.005 | 0.044 | -0.019 | 0.028 | 0.017 | 0.029 | -0.042 | -0.003 | -0.02 | 0.001 | 0.027 | -0.016 | 0.022 |
| RAF1 isoform 2 (UniProt P04049) | -0.011 | -0.033 | -0.016 | -0.072 | -0.113 | -0.009 | 0.007 | 0.036 | -0.044 | -0.058 | -0.046 | 0.047 | 0.054 | 0.004 | 0.065 | 0.092 | -0.055 | 0.359 (active) | 0 | 0.027 |
| RHOA (UniProt P61586) | 0.001 | -0.093 | 0.049 | -0.093 | -0.09 | 0.064 | 0.038 | -0.022 | 0.039 | -0.022 | 0.36 | -0.041 | 0.014 | 0.094 | 0.031 | 0.003 | 0.093 | -0.02 | -0.022 | -0.006 |
| RBM5 (UniProt P52756) | 0.095 | -0.042 | 0.054 | 0.006 | -0.006 | 0.015 | -0.121 | -0.021 | -0.001 | -0.023 | -0.017 | 0.03 | 0.004 | 0.042 | -0.141 | -0.004 | 0.065 | 0.035 | -0.007 | -0.06 |
| RPS6KB1 (UniProt P23443) | -0.017 | -0.018 | -0.034 | 0.013 | -0.001 | 0.083 | 0.322 (active) | 0.085 | 0.027 | 0.028 | 0.024 | 0.355 (active) | 0.026 | 0.007 | -0.027 | 0 | 0.01 | -0.029 | -0.01 | -0.001 |
| SBF1 isoform 4 (UniProt O95248) | 0.033 | -0.059 | 0.042 | -0.052 | -0.005 | -0.027 | -0.029 | 0.028 | -0.026 | -0.002 | 0.086 | 0.116 | 0 | -0.021 | -0.079 | 0.045 | -0.039 | -0.012 | 0.054 | 0.079 |
| QTRT2 isoform 4 (UniProt Q9H974) | -0.024 | 0.082 | -0.032 | -0.019 | -0.048 | -0.009 | -0.007 | 0.007 | 0.022 | 0.006 | 0.01 | 0.002 | 0.014 | -0.028 | -0.014 | -0.035 | 0.006 | -0.025 | -0.003 | -0.013 |
| SASS6 (UniProt Q6UVJ0) | 0.024 | 0.016 | 0.028 | -0.019 | -0.009 | 0.015 | -0.023 | -0.012 | 0 | -0.021 | -0.006 | 0.023 | -0.006 | -0.056 | -0.017 | 0.024 | 0.007 | 0.015 | 0.001 | -0.021 |
| RPAP1 (UniProt Q9BWH6) | 0.05 | -0.078 | 0.019 | 0.016 | 0.007 | -0.028 | 0.001 | -0.001 | 0.02 | 0.005 | -0.016 | 0.049 | 0.02 | -0.015 | -0.037 | 0.011 | -0.002 | -0.013 | 0.007 | -0.033 |
| RECQL5 (UniProt O94762) | 0.046 | -0.093 | 0.282 | 0.083 | 0.005 | -0.002 | 0.012 | -0.062 | 0.036 | 0.006 | 0.014 | -0.335 | 0.035 | -0.015 | 0.055 | 0.03 | -0.066 | -0.044 | 0.035 | -0.001 |
